PglD inh: C. jejuni PglD acetyltransferase inhibitors, primary screen, biochemical, DTNB colorimetric, single point; inhibition, % at 12.5 µM; 360,000 compounds, 0.098% hits; purified PglD enzyme, DTNB colorimetric CoA detection; UDP-N-acetylbacillosamine N-acetyltransferase PglD (Campylobacter jejuni); AID 602405, 2012; in the data active = inhibition above about 16%, passing the limit was not always enough
ALR H2O2 inh: inhibitors of human ALR sulfhydryl oxidase, primary screen, biochemical, H2O2 detection, HRP-luminol luminescence, single point | purified ALR, DTT oxidation | FAD-linked sulfhydryl oxidase ALR (Homo sapiens), P55789 | AID 485317, 2010 | 290,000 compounds, 3.8% hits | inhibition, % (test concentration not listed);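 active = mean replicate inhibition above about 79%, with every replicate also reaching it, limit read from the data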
ERp5 block: inhibitors of ERp5-driven insulin aggregation, primary screen, biochemical, turbidity, absorbance 650 nm, single point; 90 min; inhibition, % at 9.99 µM; 350,000 compounds, 0.05% hits; Protein disulfide-isomerase A6 (Homo sapiens), Q15084;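 active = mean replicate inhibition above about 25%, with every replicate also reaching it, limit read from the data, passing the limit was not always enough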
CendR NRP1 mod: modulators of CendR peptide binding to NRP-1, primary screen, biochemical, fluorescence polarization, uHTS; FAM-RPARPAR peptide binding to NRP-1; inhibition, % at 25 µM; 360,000 compounds, 0.85% hits;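 active = inhibition or corrected inhibition above about 18%, plus a signal ratio from 0.5 to 1.5, limit read from the data, passing the limit was not always enough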
ARNT TACC3 PPI: disruptors of ARNT/TACC3 protein interaction, primary screen, biochemical, AlphaScreen, single concentration; AlphaScreen His-ARNT PAS-B/GST-TACC3 binding, luminescence; TACC3 fragment carries E629A point mutation; inhibition, % at 9.99 µM; AID 623870, 2012; 390,000 compounds, 0.66% hits;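 active = mean inhibition of replicates at least 50% and at least half of replicates each reaching 50%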;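 also: 0% = complete ARNT plus TACC3 wells and 100% = ARNT alone without TACC3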
PDI inh: inhibitors of human PDI, primary screen, biochemical, turbidity, single point, plate reader | Protein disulfide-isomerase (Homo sapiens), P07237 | inhibition, % at 10 µM | PDI insulin aggregation turbidity, A650, 90 min | AID 588391, 2011 | 350,000 compounds, 0.052% hits;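 active = mean inhibition across replicates of 30% or more, whatever share of single replicates reach that level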
Active calls of the source: *. Only a selection was taken, and hits are over-represented in it overall.

Screening Clc1ccc(/C=N\Nc2ccccc2)cc1 returned PglD inh -2.7, ALR H2O2 inh 98.6*, ERp5 block -4.7, CendR NRP1 mod -15.9, ARNT TACC3 PPI -2.3 and PDI inh 2.4.
Screening Cc1ccc(OCCNc2ccc(S(=O)(=O)N3CCCC3)cn2)cc1 returned ERp5 block 4.0, CendR NRP1 mod 0.9, ARNT TACC3 PPI -0.9 and PDI inh -7.9.
Screening O=C(Nc1ccc2c(c1)nc1n2CCSC1)c1ccccc1 returned PglD inh 0.8, ALR H2O2 inh 99.2*, CendR NRP1 mod -9.1, ARNT TACC3 PPI 1.0 and PDI inh -8.3.
`O=C(C1CCC1)N1CC(=O)N2[C@H](CO)[C@H](c3ccc(-c4cccnc4)cc3)[C@@H]2C1` gave ERp5 block 2.9.
Screening COCC#Cc1cnc2c(c1)C(=O)N([C@H](C)CO)C[C@H](C)[C@@H](CN(C)Cc1ccc(F)cc1)O2 returned PglD inh -2.1, ERp5 block 5.1 and ARNT TACC3 PPI -3.2.
For Cc1ccc(NC2CCCN(C(=O)CCC3=NNC(=O)CC3)C2)cc1C (stereo unspecified) the results were PglD inh 5.3, ALR H2O2 inh 98.1*, ERp5 block 6.7, CendR NRP1 mod 2.0, ARNT TACC3 PPI -3.2 and PDI inh 19.1.
Screening CCCNC(=O)N(C)C[C@@H]1Oc2cc(-c3ccccc3F)ccc2S(=O)(=O)N([C@H](C)CO)C[C@@H]1C returned PglD inh 1.5, ERp5 block 7.2 and ARNT TACC3 PPI -4.7.
`O=C(O)CC1S/C(=N/N=C/c2ccc(-c3ccccc3[N+](=O)[O-])o2)NC1=O` (stereo unspecified) gave PglD inh -8.6, ALR H2O2 inh 98.0*, CendR NRP1 mod -6.0, ARNT TACC3 PPI 21.8 and PDI inh -0.6.
Screening O=S(=O)(c1cccc(-c2csc(-c3ccccc3)n2)c1)N1CCOCC1 returned PglD inh -11.2, ALR H2O2 inh 98.2*, CendR NRP1 mod 0.0, ARNT TACC3 PPI -5.4 and PDI inh -0.9.
CO[C@@H]1CN(C)C(=O)c2cc(NC(=O)Nc3cccc(F)c3)ccc2OC[C@H](C)NC[C@@H]1C was read as PglD inh -0.9, ERp5 block 3.4 and ARNT TACC3 PPI -4.9.
Screening COc1ccc(-c2nc(CS(=O)CC(=O)NCc3ccco3)c(C)o2)cc1 (stereo unspecified) returned PglD inh 2.2, ALR H2O2 inh 98.9*, ERp5 block -6.6, CendR NRP1 mod -9.3 and ARNT TACC3 PPI 0.9.
For COCC(=O)N1C[C@@H]2[C@H](c3ccccc31)[C@H](CO)N2C(=O)C1CCCCC1 the results were PglD inh 3.0, ERp5 block 1.6 and ARNT TACC3 PPI 4.5.
`O=C(Nc1nnc(-c2ccc(F)cc2)o1)c1ccc(S(=O)(=O)N2CCOCC2)cc1` gave PglD inh 1.5, ALR H2O2 inh 0.0, CendR NRP1 mod -3.6, ARNT TACC3 PPI 1.8 and PDI inh 4.5.
Screening Cc1nc(N2CCN(c3ccccc3)CC2)[nH]c(=O)c1C returned PglD inh 3.1, ALR H2O2 inh 96.8*, ERp5 block 0.0, CendR NRP1 mod -6.5, ARNT TACC3 PPI 2.4 and PDI inh -17.0.
CCOP(=O)(c1ccccc1)C1(C#N)CC1 (stereo unspecified) was read as ALR H2O2 inh -2.7, ERp5 block 2.0, CendR NRP1 mod 8.8, ARNT TACC3 PPI 3.8 and PDI inh 16.1.
O=C(C[C@@H]1CC[C@H]2[C@@H](COC[C@@H](O)CN2Cc2ccccc2)O1)N[C@@H]1CCN(Cc2ccccc2)C1 was read as PglD inh 3.2, ERp5 block 0.4 and ARNT TACC3 PPI -0.7.

Compound activity from PubChem BioAssay.
